In ChEMBL document CHEMBL4513216, “Probing the Open Global Health Chemical Diversity Library for Multistage-Active Starting Points for Next-Generation Antimalarials” (ACS Infect Dis, 2020):
Out of some 68,000 compounds screened, about 2,700 (4%) showed an effect of 50% or more. The sample holds strong results, similar compounds and a random draw of the others, so the mix is not that of the screen.

The compounds below were run on Plasmodium berghei (assay: Screen against P. berghei liver stage (PbLuc), transformed with Luciferase, at 2uM). Settings: tested at 2 uM.
Format: functional, HepG2

SMILES | INHIBITION
CC(C)c1nc(C2CCCN(C(=O)c3cccc4c3OCO4)C2)no1 (configuration not stated) | 17.59%
Cc1cc(NCCCNS(C)(=O)=O)nc2ccccc12 | 20.88%
CC1CN(c2ncnc3sccc23)CCN1c1nccs1 (configuration not stated) | 38.01%
Cc1ccc(CN(C)C(C(=O)O)c2ccc3c(c2)OCO3)o1 (configuration not stated) | -39.01%
COc1cc(C)nc(N2CCN(C(=O)CCc3ccsc3)CC2)n1 | 1.77%
COCC(NC(=O)c1ccoc1C)c1cccc(C(F)(F)F)c1 (configuration not stated) | 74.22%
CC(C)N1CCOC(CC(=O)N2CCCN(Cc3ccncc3)CC2)C1 (configuration not stated) | 18.22%
CCc1ccc(S(=O)(=O)N2CC[C@@](O)(CCOC)[C@H](C)C2)cc1 | 26.74%
COCCNC(=O)Cn1c(C)cc2nc(SC)n(CC(C)C)c(=O)c21 | -24.15%
Cc1cc(CNCC2Cn3nnc(C)c3CO2)oc1C (configuration not stated) | 26.42%
CO[C@H]1CCN(Cc2ccccn2)[C@@H]2CN(Cc3ccco3)C[C@H]12 | 23.7%
Cc1n[nH]c(C)c1NC(=O)C1CCCN(C(=O)NCC(C)C)C1 (configuration not stated) | 52.95%
O=C(c1ccc(NC2CC2)nc1)N1CCCC(n2ccnc2)C1 (configuration not stated) | -5.3%
CC(C)NC(=O)C1CN(C(=O)Nc2ccccc2)CC12CCOCC2 (configuration not stated) | 47.1%
O=C(C1CC1)N(Cc1ccc2cc[nH]c2c1)C1CC1 | 11.43%
CN(C)Cc1cnc2n1CCN(C(=O)C1CC=CC1)CC2 | 46.27%
Cc1cc(C)n(CC2CN(CC(=O)NCc3ccccn3)CCO2)n1 (configuration not stated) | -12.05%
CC(c1ccco1)N(C(=O)COc1ccc(C#N)cc1)C1CC1 (configuration not stated) | 41.03%
CC(NCc1ccsc1)c1ccc(OCc2nccn2C)cc1 (configuration not stated) | 24.05%

SMILES | INHIBITION
CN1C[C@@H](NC(=O)c2cc(F)cc(F)c2)C[C@H]1C(=O)NCc1ncc[nH]1 | -7.68%
O=C(Nc1nccs1)N(CCO)Cc1ccsc1 | -14.3%
O=C(NCC1OCCc2cn(CC3CCOCC3)nc21)c1ccncc1 (configuration not stated) | 56.71%
Cc1ccc(NC(=O)Cn2ccc3c(=O)n(C)ccc32)cc1F | 41.86%
COCCCN1CC2(CCN(Cc3cc(C(C)C)no3)CC2)CC1=O | -9.78%
COc1ccc(C(C(=O)O)N2CCC(O)(c3cccnc3)CC2)cc1Cl (configuration not stated) | 55.39%
Cc1occc1CNC(=O)C1(C)CCCN1C(=O)c1ccccc1 (configuration not stated) | 22.34%
COc1ccc(CN2CCN(C(=O)c3ccc(C)n3C)CC2)cc1 | -10.64%
COCCC(=O)N1CC[C@@H](N(C)C)[C@@H]1Cc1ccccc1 | 2.71%
COc1cc(C(=O)NS(=O)(=O)c2cccc(C#N)c2)cc(OC)c1Br | 41.76%
CN1CCCCc2c1nc1c(c2N)CCCC1 | 14.11%
CCC(NC(=O)c1cc(NC(C)=O)ccc1Cl)c1cc(C)ccn1 (configuration not stated) | 57.75%
CC(C)Oc1ccc(C(=O)N2CCCC2c2cnn(C)c2)cn1 (configuration not stated) | 15.13%
COCCCN(C)Cc1nc2c(cnn2C)c(=O)[nH]1 | -135.87%
COc1cccn(CC(=O)N(C)CCSC)c1=O | 21.97%
CN(C)CCNC(=O)c1cc(-c2cnc(N(C)C)nc2)cn1CC1CC1 | 8.88%
Cc1nc(N2CCN(C)CC2)ncc1C(=O)N1CC[C@](C)(O)[C@H](C)C1 | -5.13%
CC(C)(C)C(=O)NCCC(=O)NS(=O)(=O)c1cccc(C#N)c1 | -49%
CCN(CC)c1ccc(NC(=O)NC(C)Cn2cccn2)cn1 (configuration not stated) | 52.3%

SMILES | INHIBITION
CN(C)CC1CN(c2ccc(C#N)cn2)CCO1 (configuration not stated) | 54.85%
c1ccc(-c2cc(CN3C[C@H]4CC[C@@H](C3)N(CC3CCC3)C4)on2)cc1 | 34.16%
Cc1nn(Cn2ccc(C(=O)N3CCCCCC3)n2)c(C)c1Cl | 7.68%
COc1cc(N2CCC(c3nccn3Cc3ccccn3)CC2)ncn1 | 53.19%
Cc1cc(C)n(CC2CN(CCOc3ccc(C#N)cc3)CCO2)n1 (configuration not stated) | 13.24%
CN1C(=O)C2(CC(=O)Nc3c2cnn3C(C)(C)C)c2c(Cl)cccc21 (configuration not stated) | -20.78%
CS(=O)(=O)Cc1ccc(CNC(=O)N2CCC(C(N)=O)C2)cc1 (configuration not stated) | 31%
COc1ccc2c(c1)CCCC2CC(=O)NCC(C)(C)C(=O)O (configuration not stated) | 53.98%
c1ccc(-c2nc(CN3CCn4c(nnc4C4CC4)C3)cs2)cc1 | 34.39%
CCc1nc(CN(C)C2CCN(CCS(C)(=O)=O)C2)no1 (configuration not stated) | 50.72%
Cc1cc(C(=O)NCc2c(C)nn(C)c2C)nc(N2CCCC2)n1 | -70.38%
Cc1cc(C2CCCN2C(=O)Cn2c(C)cc(=O)c3ccccc32)on1 (configuration not stated) | 64.83%
O=S(=O)(c1cc(F)cc(F)c1)N1CCC(Oc2ccc(Cl)cn2)CC1 | 20.5%
O=C(Cc1ccc(F)cc1)N1CCn2cc(Cn3cccn3)nc2C1 | -6.3%
CN(C)c1cc(C(=O)N2CCCCC2Cn2cccn2)ccn1 (configuration not stated) | -7.15%
CCOc1cccc(NC(=O)Cc2cccc(O)c2)n1 | 0.51%
Cc1cc(CS(=O)(=O)NC2CCCc3ccccc32)on1 (configuration not stated) | 57.34%
COc1cccc(Cl)c1C(C(=O)O)N1CCC(O)(c2cccnc2)CC1 (configuration not stated) | -4.09%
Cn1cc(C(=O)N2CC[C@@H]3[C@@H]2CCN3Cc2ccccc2)cn1 | 28.85%
